# Assay results published in PubChem BioAssay AID1159580 (chemical genetic matrix, 2015).
# The campaign covered roughly 5,500 compounds. About 2,000 (36%) were called active. Not shown: some 18% with an inconclusive outcome. Some of the results follow. A number with no mark means an inactive call. Rule as the data show it: active = normalized growth mostly below about 0.91 (no sharp cut-off); inconclusive = no clear call, values can overlap the other calls; inactive = mostly above about 0.92.
# Assay: chemical genetic growth profiling, strain panel (AID 1159580);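 also: tested at 20 µM; growth read once vehicle control cultures reached saturation at 30 °C; 1 = growth at the plate median or of vehicle wells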
# Conditions: S. cerevisiae deletion strains, growth OD
structure (smiles),measurement,setting,value
NCCCCCCCCCCN,normalized growth,"locus YAL040C, strain CLN3, stronger effect = lower value",1.01
same,normalized growth,"locus YCL061C, strain MRC1 (second series), stronger effect = lower value",1.01
same,normalized growth,"locus YDR150W, strain NUM1, stronger effect = lower value",1.01
same,normalized growth,"locus YDR363W, strain ESC2, stronger effect = lower value",1.03
same,normalized growth,"locus YER002W, strain NOP16, stronger effect = lower value",1.01
same,normalized growth,"locus YNL175C, strain NOP13, stronger effect = lower value",1.01
same,normalized growth,"locus YNL197C, strain WHI3, stronger effect = lower value",1
same,normalized growth,"locus YNL224C, strain SQS1, stronger effect = lower value",1
same,normalized growth,"locus YOR083W, strain WHI5 (second series), stronger effect = lower value",1.02
same,normalized growth,"locus YPL241C, strain CIN2, stronger effect = lower value",1.01
C/C(=N/OC(=O)Nc1ccc(Cl)cc1)c1ccc2c(c1)CCO2,normalized growth,"locus YAR019C, strain CDC15, stronger effect = lower value",0.946
same,normalized growth,"locus YBL105C, strain PKC1, stronger effect = lower value",0.95
same,normalized growth,"locus YBR135W, strain CKS1, stronger effect = lower value",0.954
same,normalized growth,"locus YBR136W, strain MEC1, stronger effect = lower value",0.95
same,normalized growth,"locus YBR160W, strain CDC28, stronger effect = lower value",0.943
same,normalized growth,"locus YDL017W, strain CDC7, stronger effect = lower value",0.947
same,normalized growth,"locus YDL028C, strain MPS1, stronger effect = lower value",0.955
same,normalized growth,"locus YDL101C, strain DUN1, stronger effect = lower value",0.948
same,normalized growth,"locus YDL108W, strain KIN28, stronger effect = lower value",0.966
same,normalized growth,"locus YDL132W, strain cdc53, stronger effect = lower value",0.935
same,normalized growth,"locus YDL214C, strain PRR2, stronger effect = lower value",0.868
same,normalized growth,"locus YDR052C, strain DBF4, stronger effect = lower value",0.957
same,normalized growth,"locus YDR054C, strain cdc34, stronger effect = lower value",0.93
same,normalized growth,"locus YDR226W, strain ADK1, stronger effect = lower value",0.949
same,normalized growth,"locus YDR477W, strain SNF1, stronger effect = lower value",0.853
same,normalized growth,"locus YER123W, strain YCK3, stronger effect = lower value",0.858
same,normalized growth,"locus YER133W, strain GLC7, stronger effect = lower value",0.837
same,normalized growth,"locus YFL009W, strain cdc4, stronger effect = lower value",0.949
same,normalized growth,"locus YFL029C, strain CAK1, stronger effect = lower value",0.939
same,normalized growth,"locus YFR003C, strain YPI1, stronger effect = lower value",0.959
same,normalized growth,"locus YFR019W, strain FAB1, stronger effect = lower value",0.93
same,normalized growth,"locus YFR028C, strain CDC14, stronger effect = lower value",0.953
same,normalized growth,"locus YGR040W, strain KSS1, stronger effect = lower value",0.835
same,normalized growth,"locus YGR052W, strain FMP48, stronger effect = lower value",0.908
same,normalized growth,"locus YGR092W, strain DBF2, stronger effect = lower value",0.599
same,normalized growth,"locus YHR030C, strain SLT2, stronger effect = lower value",0.607 (active)
same,normalized growth,"locus YHR079C, strain IRE1, stronger effect = lower value",0.775
same,normalized growth,"locus YHR082C, strain KSP1, stronger effect = lower value",0.838
same,normalized growth,"locus YHR205W, strain SCH9, stronger effect = lower value",0.756
same,normalized growth,"locus YIL147C, strain SLN1, stronger effect = lower value",0.949
same,normalized growth,"locus YJL095W, strain BCK1, stronger effect = lower value",0.69
same,normalized growth,"locus YJL128C, strain PBS2, stronger effect = lower value",0.951
same,normalized growth,"locus YJL157C, strain FAR1, stronger effect = lower value",0.852
same,normalized growth,"locus YJR016C, strain ILV3, stronger effect = lower value",0.938
same,normalized growth,"locus YJR066W, strain TOR1 (second series), stronger effect = lower value",0.745
same,normalized growth,"locus YJR066W, strain TOR1, stronger effect = lower value",0.727
same,normalized growth,"locus YKL048C, strain ELM1, stronger effect = lower value",0.966
same,normalized growth,"locus YKL067W, strain YNK1, stronger effect = lower value",0.891
same,normalized growth,"locus YKL101W, strain HSL1, stronger effect = lower value",0.92
same,normalized growth,"locus YKL193C, strain SDS22, stronger effect = lower value",0.941
same,normalized growth,"locus YKL203C, strain TOR2, stronger effect = lower value",0.85
same,normalized growth,"locus YLR113W, strain HOG1, stronger effect = lower value",0.755 (active)
same,normalized growth,"locus YLR133W, strain CKI1, stronger effect = lower value",0.884
same,normalized growth,"locus YLR403W, strain SFP1, stronger effect = lower value",0.777
same,normalized growth,"locus YML070W, strain DAK1, stronger effect = lower value",0.874
same,normalized growth,"locus YMR001C, strain CDC5, stronger effect = lower value",0.946
same,normalized growth,"locus YMR205C, strain PFK2 (second series), stronger effect = lower value",0.908
same,normalized growth,"locus YMR277W, strain FCP1, stronger effect = lower value",0.949
same,normalized growth,"locus YNL006W, strain LST8, stronger effect = lower value",0.97
same,normalized growth,"locus YNL020C, strain ARK1, stronger effect = lower value",0.873
same,normalized growth,"locus YNL161W, strain CBK1, stronger effect = lower value",0.951
same,normalized growth,"locus YNL183C, strain NPR1, stronger effect = lower value",0.775
same,normalized growth,"locus YNL207W, strain RIO2, stronger effect = lower value",0.936
same,normalized growth,"locus YNL222W, strain SSU72, stronger effect = lower value",0.954
same,normalized growth,"locus YNL307C, strain MCK1 (second series), stronger effect = lower value",0.832
same,normalized growth,"locus YOL078W, strain AVO1, stronger effect = lower value",0.951
same,normalized growth,"locus YOL136C, strain PFK27, stronger effect = lower value",0.864
same,normalized growth,"locus YOR061W, strain CKA2, stronger effect = lower value",0.873
same,normalized growth,"locus YOR119C, strain RIO1, stronger effect = lower value",0.894
same,normalized growth,"locus YOR231W, strain MKK1, stronger effect = lower value",0.808
same,normalized growth,"locus YOR329C, strain SCD5, stronger effect = lower value",0.956
same,normalized growth,"locus YPL031C, strain PHO85, stronger effect = lower value",0.806
same,normalized growth,"locus YPL153C, strain RAD53, stronger effect = lower value",0.846
same,normalized growth,"locus YPL204W, strain HRR25, stronger effect = lower value",0.803
same,normalized growth,"locus YPL209C, strain IPL1, stronger effect = lower value",0.956
same,normalized growth,"locus YPL256C, strain CLN2, stronger effect = lower value",0.853 (active)
same,normalized growth,"locus YPR025C, strain CCL1, stronger effect = lower value",0.955
same,normalized growth,"locus YPR106W, strain ISR1, stronger effect = lower value",0.959
same,normalized growth,"locus YPR111W, strain DBF20, stronger effect = lower value",0.96
same,normalized growth,"strain NNK1, stronger effect = lower value",0.951
same,normalized growth,"strain TSCII, stronger effect = lower value",0.938
